Screening results deposited in PubChem by several laboratories.
The list is not random: actives were taken first. Their share in the collection is about 3.1%.
EWS-Fli inh = EWS/Fli-driven NR0B1 reporter inhibitors, primary screen, A673 cells, NR0B1 luciferase, luminescence, MLPCN library. viability-normalised. inhibition, % at 12.6 µM. 0.67% of 350,000 active. AID 651661, 2012;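 active means mean inhibition of at least 50% after viability correction, with every replicate also passing that limit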;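 further: firefly luciferase signal divided by Alamar Blue viability fluorescence both relative to DMSO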
LGR2 inh = inhibitors of bursicon-induced LGR2 CRE-luciferase signal, primary screen, cell-based, HEK293, CRE-luciferase reporter, bursicon stimulation; 0.35% of 380,000 active; bursicon-stimulated, 4 h; AID 720647, 2013; inhibition, % at 9.99 µM;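 active means drop in luminescence signal, shown as inhibition above about 50% in the replicate tests, limit read from the data, passing the limit was not always enough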;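 further: agonist challenge used bursicon conditioned medium at about half maximal strength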
PAX8 reporter = inhibitors of PAX8-driven TPO luciferase reporter, primary screen, RMG-I cells, single concentration. SteadyGlo, 24 h. inhibition, % at 12.6 µM. 1.2% of 360,000 active. AID 652154, 2013;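 active means mean replicate inhibition at least 60% with every replicate also reaching 60%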;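 further: luciferase light reporting Pax8 driven TPO promoter activity; plate controls were median of neutral control wells for no effect and mitoxantrone controls for full effect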
EBV LMP1 NFkB = EBV LMP1-driven NF-kappaB luciferase reporter inhibitors, primary screen, cell-based, luminescence, single point. LMP1-induced NF-kappaB luciferase reporter cells. inhibition, % at 12.5 µM. 0.69% of 350,000 active. AID 504558, 2011; in the data active means inhibition above about 41%;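 further: 0% = neutral control wells and 100% = reference inhibitor control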
TWEAK Fn14 block = inhibitors of TWEAK-Fn14 signaling, primary screen, luciferase reporter cells, uHTS | 2% of 360,000 active | AID 1159606, 2016 | inhibition, % at 10 µM | TWEAK-stimulated Fn14 reporter cells, luciferase luminescence, 8 h; in the data active means inhibition above about 50%
TROY NFkB inh = inhibitors of TROY-driven NF-kB signaling, primary screen, Q293 LMP1-TROYcd cells, NF-kB luciferase, uHTS | 0.98% of 360,000 active | inhibition, % at 10 µM | Q293 LMP1-TROYcd NF-kB luciferase reporter, 4 h;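 active means compounds whose plate-normalised and pattern-corrected inhibition of the luciferase reporter signal at the single screening dose is 50% or more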
Starred values were filed as active, the others as inactive; ! = repeats disagree.

For O=c1c(C=NCCCO)c(-c2ccccc2)[nH]n1-c1nc2ccccc2s1 the results were EWS-Fli inh 28.1, LGR2 inh 9.6, PAX8 reporter 1.0, EBV LMP1 NFkB 15.4, TWEAK Fn14 block 77.2* and TROY NFkB inh 33.9.
For Cc1cccc(CNc2ncnc3ccc(-c4ccc5c(c4)OCCO5)cc23)c1 the results were EWS-Fli inh 21.5, LGR2 inh 25.9, PAX8 reporter 80.2*, EBV LMP1 NFkB -15.1, TWEAK Fn14 block 32.9 and TROY NFkB inh 35.5.
Screening O=C(C[C@H]1CC[C@H]2NC[C@@H](O)COC[C@@H]2O1)NCCN1CCCCC1 returned EWS-Fli inh -11.4, LGR2 inh -16.9 and PAX8 reporter -7.5.
Screening Cc1csc(NC(=O)C2=NN(c3ccccc3)C(=O)CC2)n1 returned EWS-Fli inh 3.9, LGR2 inh -16.7, PAX8 reporter 13.7, EBV LMP1 NFkB -3.5, TWEAK Fn14 block -26.3 and TROY NFkB inh -1.9.
Screening COc1cc(-c2nc(-c3ccccc3)c(-c3cccs3)[nH]2)cc(OC)c1O returned PAX8 reporter 15.4, EBV LMP1 NFkB -3.8, TWEAK Fn14 block 15.5 and TROY NFkB inh -9.2.
Screening O=C(Nc1nc2ccccc2s1)c1cnccn1 returned EBV LMP1 NFkB 24.5, TWEAK Fn14 block 56.0* and TROY NFkB inh 12.1.
C=CCn1c(SCC(=O)c2cccs2)nc2sc(CC)cc2c1=O was read as EBV LMP1 NFkB 18.1, TWEAK Fn14 block 78.9* and TROY NFkB inh 40.6.
`COc1ccccc1-c1ccccc1[C@H]1[C@@H](CO)N(C(=O)C2CC2)[C@H]1C#N` gave EWS-Fli inh -6.4, LGR2 inh -16.2 and PAX8 reporter -0.3.
For O=C(C[C@H]1CC[C@H]2NC[C@H](O)COC[C@@H]2O1)NCCN1CCCC1 the results were LGR2 inh 1.1 and PAX8 reporter -4.8.
For O=C(C[C@@H]1CC[C@H](NC(=O)CC2CC2)[C@@H](CO)O1)NCc1ccccc1 the results were EWS-Fli inh 5.1, LGR2 inh -10.9 and PAX8 reporter -7.0.
Screening C[C@@H]1CN([C@@H](C)CO)C(=O)Cc2cc(NS(=O)(=O)c3ccc(F)cc3)ccc2O[C@H]1CN(C)Cc1ccc(C(F)(F)F)cc1 returned EWS-Fli inh 31.2, LGR2 inh 1.7 and PAX8 reporter 89.5*.
For COc1ccc(-n2nc([N+](=O)[O-])c(=NCc3ccco3)n2O)cc1 the results were EWS-Fli inh -8.4, LGR2 inh -13.1, PAX8 reporter -130.9, EBV LMP1 NFkB 30.1, TWEAK Fn14 block -7.9 and TROY NFkB inh -31.4.
`COc1ccc(CN(C)C[C@@H]2OCCCC[C@H](C)Oc3ccc(NC(=O)Nc4c(C)noc4C)cc3C(=O)N([C@@H](C)CO)C[C@H]2C)cc1` gave EWS-Fli inh -2.7, LGR2 inh -7.2 and PAX8 reporter -2.8.
For Cc1ccc(NC(=O)COC(=O)c2ccc(OC(F)F)cc2)cc1S(=O)(=O)N1CCCCC1 the results were EWS-Fli inh 2.7, LGR2 inh -7.5, PAX8 reporter -12.2, EBV LMP1 NFkB -5.1, TWEAK Fn14 block -3.9 and TROY NFkB inh 22.5.
Screening O=[N+]([O-])CC(c1ccc(F)cc1)c1c[nH]c2ccccc12 (stereo unspecified) returned EWS-Fli inh 55.1*, LGR2 inh 22.4, PAX8 reporter 43.0, EBV LMP1 NFkB 3.5, TWEAK Fn14 block 26.7 and TROY NFkB inh 4.3.
Screening Cc1ccccc1-n1c(-c2csc(C)c2C)n[nH]c1=S returned LGR2 inh -7.5, PAX8 reporter -27.5, EBV LMP1 NFkB -4.9, TWEAK Fn14 block 22.4 and TROY NFkB inh 20.6.
Screening C[C@@H]1CN([C@@H](C)CO)C(=O)c2cc(NS(=O)(=O)c3ccc(F)cc3)ccc2O[C@H]1CN(C)S(C)(=O)=O returned EWS-Fli inh 0.0 and LGR2 inh -2.1.
`c1ccc(Nc2nc(-c3ccccn3)cs2)cc1` gave PAX8 reporter -187.1, EBV LMP1 NFkB -15.0, TWEAK Fn14 block 44.8 and TROY NFkB inh 34.8.
Screening CC1(C)CC(=O)C2=C(C1)OC(c1ccc(O)cc1)C(C#N)=C2N (stereo unspecified) returned EWS-Fli inh 9.7, LGR2 inh -6.4, PAX8 reporter 81.1*, EBV LMP1 NFkB -1.7, TWEAK Fn14 block 2.4 and TROY NFkB inh 16.0.
O=[N+]([O-])C1C(c2ccccc2)C12c1ccccc1-c1ccccc12 (stereo unspecified) was read as EBV LMP1 NFkB -4.2, TWEAK Fn14 block 57.1* and TROY NFkB inh -1.2.
CCn1c2ccccc2c2cc(/C=N/NC(=O)c3cc(O)cc(O)c3)ccc21 was read as EWS-Fli inh 10.2, LGR2 inh -4.3, PAX8 reporter -2.5, EBV LMP1 NFkB 66.4*, TWEAK Fn14 block -27.7 and TROY NFkB inh 12.9.
Screening CN=c1scc(C)n1/N=C/c1ccc(O)cc1 returned EBV LMP1 NFkB -5.9, TWEAK Fn14 block -7.1 and TROY NFkB inh 58.5*.
Cc1ccccc1OCC(O)CNC1CCC(NCC(O)COc2ccccc2C)CC1 (stereo unspecified) was read as EWS-Fli inh 69.4*, LGR2 inh 12.8, PAX8 reporter 113.5*, EBV LMP1 NFkB -35.4, TWEAK Fn14 block -37.5 and TROY NFkB inh 11.1.
For C[C@H](CO)N1C[C@H](C)[C@@H](CN(C)Cc2ccc(Oc3ccccc3)cc2)Oc2ncc(-c3cncnc3)cc2C1=O the results were EWS-Fli inh 5.8, LGR2 inh 3.5 and PAX8 reporter 15.2.
`C[C@H](CO)N1C[C@H](C)[C@H](CN(C)C(=O)Nc2ccc(C(F)(F)F)cc2)Oc2ccc(NC(=O)Cc3cn(C)c4ccccc34)cc2C1=O` gave EWS-Fli inh -6.9 and LGR2 inh 17.6.
For CSc1ccc2c(c1)C(N1CCN(C)CC1)Cc1ccccc1S2 (stereo unspecified) the results were EWS-Fli inh 4.3, LGR2 inh 1.1, PAX8 reporter -0.5, EBV LMP1 NFkB 89.3*!, TWEAK Fn14 block -29.5 and TROY NFkB inh -4.9.
COc1ccc(NC(=O)N2CCC3(CC2)CN(C(=O)CN2CCOCC2)[C@@H](CO)c2[nH]c4cc(OC)ccc4c23)cc1 was read as EWS-Fli inh -3.9 and LGR2 inh 2.7.
`COC(=O)c1[nH]c2ccc(C)cc2c1NC(=O)NC1CCCCC1` gave LGR2 inh 19.4, EBV LMP1 NFkB 73.3*, TWEAK Fn14 block -2.4 and TROY NFkB inh -27.5.
CCOC(=O)OC(C)OC(=O)[C@@H]1N2C(=O)[C@@H](NC(=O)[C@H](N)c3ccccc3)[C@H]2SC1(C)C (stereo partly specified) was read as EWS-Fli inh 0.6, PAX8 reporter -7.5, EBV LMP1 NFkB 56.5*, TWEAK Fn14 block -9.2 and TROY NFkB inh -8.0.
